# Data from PubChem BioAssay (NCI).
# Several values for one entry are separate records, joined by “and”; a condition that tells them apart may be missing. Identical values can stand only once. This is part of a sample that, as a whole, favours compounds with a hit. Of some 83,000 tested, about 20% had one in any assay.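 96-well plates, one dose, 48 hours. Percent growth reported; active if below 10.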 Activity calls are given as the source filed them.
# Tests used:
# Experiment in all cases: NCI-60 one-dose screen, 48 h (100 = growth as untreated, 0 = no growth, -100 = all killed)
# [1] = system: T-47D breast
# [2] = system: BT-549 breast
# [3] = system: MDA-MB-435 melanoma
# [4] = system: SW-620 colon
# [5] = system: MCF7 breast
# [6] = system: HCT-116 colon
# [7] = system: HCC-2998 colon
# [8] = system: KM12 colon
smiles,measurement,setting,value
O=C1N[C@H]2[C@H](CS[C@H]2CCCCC(=O)N(CCP(c2ccccc2)c2ccccc2)CCP(c2ccccc2)c2ccccc2)N1,growth,[1]; 10 µM unless noted,74.8% (inactive)
same,growth,[2]; 10 µM unless noted,96.9% (inactive)
same,growth,[3]; 10 µM unless noted,96.1% (inactive)
same,growth,[4]; 10 µM unless noted,88.7% (inactive)
same,growth,[5]; 10 µM,20.9% (inactive)
same,growth,[6]; 10 µM unless noted,35.5% (inactive)
same,growth,[7]; 10 µM unless noted,88.9% (inactive)
CN(C)C(=O)c1ccc(SC(=S)NCc2ccccc2)cc1,growth,[1]; 10 µM,90% (inactive)
same,growth,[1]; 100 µM,13.4% (inactive)
same,growth,[2]; 10 µM,114% (inactive)
same,growth,[2]; 100 µM,-79.3% (active)
same,growth,[3]; 10 µM,97.4% (inactive)
same,growth,[3]; 100 µM,4.45% (active)
same,growth,[4]; 10 µM,98.9% (inactive)
same,growth,[4]; 100 µM,-35.8% (active)
same,growth,[5]; 10 µM,67.3% (inactive)
same,growth,[5]; 100 µM,-7.59% (active)
same,growth,[6]; 10 µM,100% (inactive)
same,growth,[6]; 100 µM,-26.2% (active)
same,growth,[7]; 10 µM,104% (inactive)
same,growth,[7]; 100 µM,-78.3% (active)
same,growth,[8]; 10 µM,102% (inactive)
same,growth,[8]; 100 µM,25.5% (inactive)
Oc1ccc(/C=N/NC(=S)Nc2ccccc2)nc1,growth,[1]; 10 µM unless noted,12.6% (inactive)
same,growth,[2]; 10 µM unless noted,44.8% (inactive)
same,growth,[3]; 10 µM unless noted,31.5% (inactive)
same,growth,[4]; 10 µM unless noted,39.4% (inactive)
same,growth,[5]; 10 µM,16.4% (inactive)
same,growth,[6]; 10 µM unless noted,21% (inactive)
same,growth,[7]; 10 µM unless noted,5.05% (active)
O=[N+]([O-])c1ccc2c(N=Nc3ccc4ccccc4c3O)c(O)cc(S(=O)(=O)O)c2c1,growth,[1]; 10 µM unless noted,96.1% (inactive)
same,growth,[2]; 10 µM unless noted,92.4% (inactive)
same,growth,[3]; 10 µM unless noted,97% (inactive)
same,growth,[4]; 10 µM unless noted,92.2% (inactive)
same,growth,[5]; 10 µM,98.6% (inactive)
same,growth,[6]; 10 µM unless noted,93.3% (inactive)
same,growth,[7]; 10 µM unless noted,94.4% (inactive)
same,growth,[8]; 10 µM unless noted,95.6% (inactive)
CC(C)c1ccc2nc3ccc(C(=O)NCCN4CCN(c5ccccc5)CC4)cn3c(=O)c2c1,growth,[1]; 10 µM unless noted,28.5% (inactive)
same,growth,[2]; 10 µM unless noted,51.3% (inactive)
same,growth,[3]; 10 µM unless noted,58.7% (inactive)
same,growth,[4]; 10 µM unless noted,87.4% (inactive)
same,growth,[5]; 10 µM,58.8% (inactive)
same,growth,[6]; 10 µM unless noted,53.6% (inactive)
same,growth,[7]; 10 µM unless noted,75.9% (inactive)
O=Nc1ccccc1N=O,growth,[1]; 10 µM unless noted,94.3% (inactive)
same,growth,[2]; 10 µM unless noted,92.7% (inactive)
same,growth,[3]; 10 µM unless noted,87.3% (inactive)
same,growth,[4]; 10 µM unless noted,77.5% (inactive)
same,growth,[5]; 10 µM,65.1% (inactive)
same,growth,[6]; 10 µM unless noted,92.8% (inactive)
same,growth,[7]; 10 µM unless noted,93.9% (inactive)
same,growth,[8]; 10 µM unless noted,91.3% (inactive)
Nc1ncnc2c1ncn2C1OC(CO)C(O)C1O (centres undefined),growth,[1]; 10 µM unless noted,109% (inactive) and 9.96% (active) and 90.6% (inactive)
same,growth,[2]; 10 µM unless noted,101% (inactive) and 47.6% (inactive) and 123% (inactive)
same,growth,[3]; 10 µM unless noted,110% (inactive) and 103% (inactive) and 112% (inactive)
same,growth,[4]; 10 µM unless noted,112% (inactive) and 85.1% (inactive) and 106% (inactive)
same,growth,[5]; 10 µM,107% (inactive) and 10.7% (inactive) and 97% (inactive)
same,growth,[6]; 10 µM unless noted,108% (inactive) and 65% (inactive) and 90% (inactive)
same,growth,[7]; 10 µM unless noted,105% (inactive) and 31.2% (inactive) and 107% (inactive)
same,growth,[8]; 10 µM unless noted,116% (inactive) and 112% (inactive) and 114% (inactive)
C=CCOc1ccc(N=NC(C#N)C#N)cc1,growth,[1]; 10 µM unless noted,-2.81% (active)
same,growth,[2]; 10 µM unless noted,92.1% (inactive)
same,growth,[3]; 10 µM unless noted,88.3% (inactive)
same,growth,[4]; 10 µM unless noted,40.4% (inactive)
same,growth,[5]; 10 µM,22.6% (inactive)
same,growth,[6]; 10 µM unless noted,46.8% (inactive)
same,growth,[7]; 10 µM unless noted,101% (inactive)
same,growth,[8]; 10 µM unless noted,100% (inactive)
C[N+](C)=c1ccc2nc3c(cc(NCCCNc4cc5oc6cc(=[N+](C)C)ccc-6nc5c5ccccc45)c4ccccc43)oc-2c1,growth,[1]; 10 µM unless noted,46.2% (inactive)
same,growth,[2]; 10 µM unless noted,61.6% (inactive)
same,growth,[3]; 10 µM unless noted,-82.1% (active)
same,growth,[4]; 10 µM unless noted,-25.5% (active)
same,growth,[5]; 10 µM,-52.4% (active)
same,growth,[6]; 10 µM unless noted,-36.9% (active)
same,growth,[7]; 10 µM unless noted,23.7% (inactive)
same,growth,[8]; 10 µM unless noted,17.5% (inactive)
O=C(/C=C\c1cc(Br)ccc1O)/C=C/c1cc(Br)ccc1O,growth,[1]; 10 µM unless noted,6.69% (active)
same,growth,[2]; 10 µM unless noted,-12.3% (active)
same,growth,[3]; 10 µM unless noted,-47.9% (active)
same,growth,[4]; 10 µM unless noted,-43.4% (active)
same,growth,[5]; 10 µM,6.18% (active)
same,growth,[6]; 10 µM unless noted,-97.8% (active)
same,growth,[7]; 10 µM unless noted,-74.4% (active)
same,growth,[8]; 10 µM unless noted,-71.5% (active)
O=C(O)C1C2CC3C(OC(=O)C31)C2Br (centres undefined),growth,[1]; 10 µM unless noted,98.7% (inactive) and 96% (inactive)
same,growth,[2]; 10 µM unless noted,99.4% (inactive) and 93.2% (inactive)
same,growth,[3]; 10 µM unless noted,109% (inactive) and 95.4% (inactive)
same,growth,[4]; 10 µM unless noted,94.7% (inactive) and 94.8% (inactive)
same,growth,[5]; 10 µM,88.7% (inactive) and 93.8% (inactive)
same,growth,[6]; 10 µM unless noted,94.1% (inactive) and 101% (inactive)
same,growth,[7]; 10 µM unless noted,88.8% (inactive) and 96.8% (inactive)
same,growth,[8]; 10 µM unless noted,108% (inactive) and 106% (inactive)
Oc1c(Br)cc(Cl)cc1C(c1cc(Cl)cc(Br)c1O)C(Cl)(Cl)Cl,growth,[1]; 10 µM unless noted,28.9% (inactive)
same,growth,[2]; 10 µM unless noted,28% (inactive)
same,growth,[3]; 10 µM unless noted,39% (inactive)
same,growth,[4]; 10 µM unless noted,17.8% (inactive)
same,growth,[5]; 10 µM,11.1% (inactive)
same,growth,[6]; 10 µM unless noted,4.13% (active)
same,growth,[7]; 10 µM unless noted,16.9% (inactive)
same,growth,[8]; 10 µM unless noted,13% (inactive)
CC1OC(OC2C(OC3CCC4(C)C(CCC5(C)C4CC=C4C6CC(C)(C)CCC6(CO)C(O)CC45C)C3(C)C)OC(C(=O)O)C(OC3OC(COC4OC(CO)C(O)C(O)C4O)C(O)C(O)C3O)C2O)C(O)C(O)C1O (centres undefined),growth,[1]; 10 µM unless noted,-72.7% (active)
same,growth,[2]; 10 µM unless noted,-92.5% (active)
same,growth,[3]; 10 µM unless noted,-85.3% (active)
same,growth,[4]; 10 µM unless noted,-64.2% (active)
same,growth,[5]; 10 µM,-67.7% (active)
same,growth,[6]; 10 µM unless noted,-88% (active)
same,growth,[7]; 10 µM unless noted,-81.9% (active)
same,growth,[8]; 10 µM unless noted,-70.9% (active)
